Read-out in assay [1]: Interleukin-1 alpha (IL1a), IL1A (gene 3552)
As to the kind of experiment: BSK_KF3CT_IL1a: BioMAP Diversity Plus: KF3CT Assay for Interleukin-1 alpha (IL1a) Biomarker Activity (AID 2283070). To be noted: primary human keratinocytes with fibroblasts; actives raise or lower the signal. In short, it runs like this:
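Readout is IL-1a level by ELISA, compared bidirectionally with DMSO as baseline. Cells: human keratinocytes co-cultured with foreskin fibroblasts, harvested 24 h post-dose.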

Read-out in assay [2]: TIMP metallopeptidase inhibitor 2 (TIMP2), TIMP2 (gene 7077)
As to the kind of experiment: BSK_KF3CT_TIMP2: BioMAP Diversity Plus: KF3CT Assay for TIMP metallopeptidase inhibitor 2 (TIMP2) Biomarker Activity (AID 2283071). To be noted: primary human keratinocytes with fibroblasts; actives raise or lower the signal. In short, it runs like this:
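Chemicals were dosed onto human skin primary co-cultures of keratinocytes and foreskin fibroblasts, and TIMP-2 was measured by ELISA after 24 hours. Activity in either direction was fitted relative to DMSO.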

Read-out in assay [3]: Transforming growth factor beta 1 (TGFb1), TGFB1 (gene 7040)
As to the kind of experiment: BSK_KF3CT_TGFb1: BioMAP Diversity Plus: KF3CT Assay for Transforming growth factor beta 1 (TGFb1) Biomarker Activity (AID 2283072). To be noted: primary human keratinocytes with fibroblasts; actives raise or lower the signal. The method, boiled down:
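KF3CT co-culture (keratinocytes + fibroblasts), 24 h exposure → TGF-b1 ELISA → bidirectional fit, DMSO = baseline. Parallel SRB total-protein staining (0.1% SRB, 10% TCA fixation, 560 nm) for cytotoxicity.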

Read-out in assay [4]: C-C motif chemokine 2 (Homo sapiens) (UniProt P13500)
As to the kind of experiment: BSK_KF3CT_MCP1: BioMAP Diversity Plus: KF3CT Assay for Monocyte Chemoattractant Protein 1 (MCP1/CCL2) Biomarker Activity (AID 2283073). As to conditions: primary human keratinocytes with fibroblasts; actives raise or lower the signal. In short, it runs like this:
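ELISA read-out of MCP-1, 24 h post-dose, in primary human skin keratinocytes co-cultured with fibroblasts. Parallel SRB staining monitors cytotoxicity; changes fitted both directions relative to DMSO.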

Read-out in assay [5]: Matrix Metallopeptidase 9 (MMP9), MMP9 (gene 4318)
As to the kind of experiment: BSK_KF3CT_MMP9: BioMAP Diversity Plus: KF3CT Assay for Matrix Metallopeptidase 9 (MMP9) Biomarker Activity (AID 2283074).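 For AC50: MMP9 protein level quantified by ELISA in the co-culture.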 As to conditions: primary human keratinocytes with fibroblasts; actives raise or lower the signal. In short, it runs like this:
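Values come from bidirectional fitting relative to DMSO of MMP-9 levels, which were measured by ELISA. Measurements were taken 24 h after chemical dosing of a keratinocyte and foreskin fibroblast co-culture.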

Read-out in assay [6]: urokinase plasminogen activator (uPA), PLAU (gene 5328)
As to the kind of experiment: BSK_KF3CT_uPA: BioMAP Diversity Plus: KF3CT Assay for urokinase plasminogen activator (uPA) Biomarker Activity (AID 2283075). As to conditions: primary human keratinocytes with fibroblasts; actives raise or lower the signal. In short, it runs like this:
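Values derive from bidirectional fitting against DMSO controls. Keratinocyte/foreskin fibroblast co-cultures received chemical; 24 h later uPA was detected by ELISA, with SRB total-protein staining in parallel wells for overt cytotoxicity.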

Read-out in another assay: CD40, CD40 (gene 958)
As to the kind of experiment: BSK_LPS_CD40: BioMAP Diversity Plus: LPS Assay for CD40 Biomarker Activity (AID 2283076). As to conditions: primary human HUVEC with PBMC; actives raise or lower the signal. The method, boiled down:
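In the LPS system of human endothelial cells with peripheral blood mononuclear cells, CD40 levels were read by ELISA 24 h post-treatment. Signal changes in either direction were fitted against the DMSO baseline, with parallel SRB protein staining.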

Read-out in assay [7]: E-selectin (Homo sapiens) (UniProt P16581)
As to the kind of experiment: BSK_LPS_Eselectin: BioMAP Diversity Plus: LPS Assay for Eselectin Biomarker Activity (AID 2283077). To be noted: primary human HUVEC with PBMC; actives raise or lower the signal. The method, boiled down:
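E-selectin ELISA on LPS-stimulated endothelial cell/PBMC co-cultures, read 24 h post-treatment; gains and losses fitted against DMSO. Parallel SRB staining (0.1% SRB after 10% TCA fixation, 560 nm) flags overt cytotoxicity.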

Assay [8] in a line: BSK_LPS_SRB: Viability Assessment in the BioMAP Diversity Plus: LPS Assay (AID 2283079).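 Note: total protein by sulforhodamine B absorbance as a cytotoxicity measure; measured one day after compound addition; fitted in both directions against DMSO so loss or gain of signal counts.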 To be noted: primary human HUVEC with PBMC. In short, it runs like this: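 SRB viability endpoint: cells fixed with 10% TCA, stained with 0.1% SRB, read at 560 nm, 24 h post-dose. HUVEC/PBMC co-culture; signal change in either direction scored relative to DMSO.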

This is an account of results in PubChem BioAssay (EPA / NIEHS).

The source holds several records for some structures; these can differ, active in one and inactive in another. The source made the active and inactive calls. Rule for the calls: active = hit-call score of the fitted dose curve at least 0.9, where 1 is the maximum; inactive = score below 0.9.

Chain of E-selectin (Homo sapiens) (P16581 whole entry, looked up): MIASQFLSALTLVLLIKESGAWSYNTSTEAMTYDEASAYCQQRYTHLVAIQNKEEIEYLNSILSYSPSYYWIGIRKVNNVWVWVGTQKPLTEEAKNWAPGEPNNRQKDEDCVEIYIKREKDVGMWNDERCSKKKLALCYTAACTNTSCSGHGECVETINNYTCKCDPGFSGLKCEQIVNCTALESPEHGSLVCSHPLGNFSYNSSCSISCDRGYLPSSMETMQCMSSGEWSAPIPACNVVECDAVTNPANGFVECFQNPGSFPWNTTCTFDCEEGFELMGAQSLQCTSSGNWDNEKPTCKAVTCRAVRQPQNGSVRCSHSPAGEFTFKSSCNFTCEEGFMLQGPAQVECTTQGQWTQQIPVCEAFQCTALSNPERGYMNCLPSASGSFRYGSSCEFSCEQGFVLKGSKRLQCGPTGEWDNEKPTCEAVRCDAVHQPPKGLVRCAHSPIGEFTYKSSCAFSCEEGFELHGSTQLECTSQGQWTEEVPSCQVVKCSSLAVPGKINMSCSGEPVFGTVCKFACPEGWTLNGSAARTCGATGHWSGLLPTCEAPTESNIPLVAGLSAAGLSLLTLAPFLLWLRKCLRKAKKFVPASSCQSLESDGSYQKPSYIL

Consider `Cc1cc(Cl)ccc1OCC(=O)O`, for which the result in [1], in [2], in [3], in [4], in [5] and in assay [6] was inactive. Further, the outcome with CD40, CD40 (gene 958) is “inactive”; in [7], “inactive”; in assay [8], “inactive”.

As usually defined, the AC50 is the concentration at which the activity in the assay is half-maximal. Take `COc1ccc(C(c2ccc(OC)cc2)C(Cl)(Cl)Cl)cc1`: the AC50 in assay [1] is 7.74 µM (active); in assay [5] it was 12.7 µM (active); with CD40, CD40 (gene 958) it was 23.3 µM (active); in [7], 27.5 µM (active); in assay [8], 20 µM (active). Moreover, the result in [2], in [3], in assay [4] and in assay [6] was inactive.

In the case of `CCNc1nc(Cl)nc(NCC)n1`, the result in assay [1], in [2], in [3], in assay [4], in assay [5] and in assay [6] was inactive. In addition, the outcome was “inactive” with CD40, CD40 (gene 958); “inactive” in assay [7]; “inactive” in [8].

With `C=CC1(C)OC(=O)N(c2cc(Cl)cc(Cl)c2)C1=O` (configuration not stated), the outcome in assay [1], in assay [2], in assay [3], in assay [4], in assay [5] and in assay [6] was inactive. Besides, the outcome with CD40, CD40 (gene 958) is “inactive”; in [7] it was “inactive”; in assay [8], “inactive”.

Consider `CCCCOC(=O)c1ccccc1C(=O)OCCCC`, for which the outcome in [1], in assay [2], in [3], in [4], in [5] and in [6] was inactive. Also, the outcome with CD40, CD40 (gene 958) was “inactive”; in [7], “inactive”; in [8] it was “inactive”. For the same molecule, in assay [8], the AC50 was 9.66 µM (active).

In the case of `COP(N)(=O)SC` (configuration not stated), the outcome in assay [1], in [2], in assay [3], in assay [4], in assay [5] and in assay [6] was inactive. Also, the outcome was “inactive” with CD40, CD40 (gene 958); “inactive” in assay [7]; “inactive” in assay [8].

As for `CCOP(=S)(OCC)SCn1c(=O)oc2cc(Cl)ccc21`, the result in assay [1], in assay [2], in assay [3], in assay [4], in [5] and in [6] was inactive. Besides, the AC50 with CD40, CD40 (gene 958) is 16.6 µM (active); in assay [7] it was 9.68 µM (active); in assay [8], 31.6 µM (active).

Regarding `CCNc1nc(Cl)nc(NC(C)C)n1`, the result in [1], in [2], in [3], in assay [4], in [5] and in assay [6] was inactive. Further, the outcome was “inactive” with CD40, CD40 (gene 958); “inactive” in [7]; “inactive” in assay [8].

In the case of `CC(C)Oc1cc(-n2nc(C(C)(C)C)oc2=O)c(Cl)cc1Cl`, the AC50 in [1] was 13.9 µM (active); in [5], 28.8 µM (active); in the assay with CD40, CD40 (gene 958), 14.8 µM (active); in assay [7], 31.3 µM (active); in [8], 29.3 µM (active). Also, the outcome in assay [2], in [3], in assay [4] and in assay [6] was inactive.

Take `CCCC1COC(Cn2cncn2)(c2ccc(Cl)cc2Cl)O1` (configuration not stated): the outcome in [1], in assay [2], in assay [3], in assay [4], in assay [5] and in assay [6] was inactive. Moreover, the result in assay [7] and in assay [8] was inactive. In addition, the AC50 with CD40, CD40 (gene 958) is 20 µM (active).

For the molecule `N#Cc1cc(Br)c(O)c(Br)c1`, the outcome in [1], in [2], in assay [3], in assay [4], in [5] and in assay [6] was inactive. Besides, the result in [7] was inactive. Moreover, the AC50 with CD40, CD40 (gene 958) was 9.86 µM (active); in [8], 3.97 µM (active).

Take `O=C(O)COc1nc(Cl)c(Cl)cc1Cl`: the result in assay [1], in [2], in assay [3], in assay [4], in [5] and in assay [6] was inactive. Also, the outcome is “inactive” with CD40, CD40 (gene 958); “inactive” in assay [7]; “inactive” in assay [8].

With `COC(=O)N(OC)c1ccccc1COc1ccn(-c2ccc(Cl)cc2)n1`, the AC50 in [1] is 3.97 µM (active); in assay [4], 2.56 µM (active); in [5], 3.97 µM (active); with CD40, CD40 (gene 958), 20 µM (active); in [7] it was 6.89 µM (active); in [8], 10.1 µM (active). For the same molecule, the result in [2], in assay [3] and in [6] was inactive.

Regarding `CNC(=S)S`, the outcome in assay [1], in assay [2], in assay [3], in [4], in assay [5] and in assay [6] was inactive. For the same molecule, the AC50 is 15.7 µM (active) with CD40, CD40 (gene 958); 14.7 µM (active) in assay [7]; 26.1 µM (active) in [8].
